Experimental data reported in PubChem BioAssay (NCATS).
“And” between values parts separate entries of the source, which are not always exact repeats. Equal entries are not always repeated. Records with an inconclusive call do not appear. The source made the active and inactive calls. Unless noted, the call rests on the fitted dose curve.

Key:
[1] = molecular target: Bile acid receptor (Homo sapiens) (UniProt Q96RI1); test: qHTS assay for small molecule antagonists of farnesoid X receptor signaling (AID 588526); further: on the % scale 0 is the no-effect control and ±100 the full control effect
In short: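 Concentration-response titrations were fitted to the Hill equation for half-maximal inhibition and maximal response, with data normalised to 50 uM chenodeoxycholic acid and DMSO control wells. Cells: FXR-UAS-bla HEK293T, dialyzed FBS.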

[2] = molecular target: Vitamin D3 receptor (Homo sapiens) (UniProt P11473); test: qHTS assay for small molecule antagonists of vitamin D receptor signaling (AID 588541);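 further: receptor activated by calcitriol during compound treatment; series mostly up to about 77 µM; on the % scale 0 is the no-effect control and ±100 the full control effect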
In short: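 VDR-UAS-bla HEK293T cells (2000/well, 2% charcoal-stripped FBS) were treated with titrated compounds plus 1-alpha,25-dihydroxyvitamin D3 (50 nM or 3 nM final) for 16 h at 37 C. CCF4 beta-lactamase fluorescence was read; Hill fits gave IC50.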

[3] = molecular target: Vitamin D3 receptor (Homo sapiens) (UniProt P11473); test: qHTS assay for small molecule agonists of vitamin D receptor signaling (AID 588543);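 further: 0% = DMSO basal and 100% = reference agonist control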
In short: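 Agonist-mode beta-lactamase reporter: HEK293T VDR-UAS-bla cells in charcoal-stripped 2% FBS, compound series 16 h 37 C, CCF4 2 h RT. EC50 from Hill fit, scaled against DMSO and 50 nM calcitriol control.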

[4] = qHTS assay for small molecule antagonists of retinoid X receptor alpha signaling (AID 588546; active means well fitted inhibition curve with a large enough effect in the signal ratio, with a control signal flat, not every such curve was filed as active; the % refers to the signal ratio;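 further: cells stimulated with 9-cis-retinoic acid as agonist; on the % scale 0 is the no-effect control and ±100 the full control effect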); settings: HEK293T RXRa-UAS-bla, beta-lactamase ratio, antagonist mode; measured here: W530 green channel, cytotoxicity proxy
In short: (§1)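 Beta-lactamase reporter inhibition, read as CCF4 fluorescence ratio (ex 405, em 460/530 nm) after 2 h at RT. HEK293T UAS-bla cells, 2500/well, were stimulated with 9-cis-RA at 500 or 100 nM final alongside test compound for 18 h at 37 C.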

[5] = molecular target: Thyroid hormone receptor beta (Homo sapiens) (UniProt P10828); test: qHTS assay for small molecule antagonists of thyroid hormone receptor beta signaling (AID 588547; active means well fitted inhibition curve with a large enough effect in the signal ratio, with a control signal flat, not every such curve was filed as active; the % refers to the signal ratio); settings: TR-UAS-bla HEK293, beta-lactamase ratio, antagonist mode, 18 h
In short: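 TR-UAS-bla GripTite HEK293 cells in 2% charcoal/dextran FBS medium were preincubated 4 h at 37 C, given compound (0.59 nM to 92 uM) plus 0.4 nM T3 (final) for 18 h, then CCF4 for 2 h at RT; Hill fit gave IC50.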

[6] = molecular target: Voltage-gated inwardly rectifying potassium channel KCNH2 (Homo sapiens) (UniProt Q12809); test: qHTS Assay for Small Molecule Inhibitors of the Human hERG Channel Activity (AID 588834; active means well fitted inhibition curve with a large enough effect;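 further: top concentration of the series differs between compounds; on the % scale 0 is the no-effect control and ±100 the full control effect; lower thallium flux fluorescence means stronger hERG block; nearly all actives have a fitted effect of over 50% in size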)
In short: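 hERG block measured as reduced thallium-dye (FluxOR) fluorescence after stimulation buffer addition, read over 2 min. Cells were hERG-BacMam-transduced U2OS exposed to compound ~10 min […]; concentration-response fitted with Hill equation for AC50.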

[7] = qHTS assay for small molecule agonists of the antioxidant response element (ARE) signaling pathway (AID 651741; active means well fitted activation curve with a large enough effect in the signal ratio; the % refers to the signal ratio; further: % of control where 0% means no effect)
In short: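 Beta-lactamase reporter expression driven by the antioxidant response element in HepG2 cells was detected by fluorescence with LiveBLAzer B/G FRET substrate (2 h, room temperature) following 16 h compound treatment at 37 C.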

[8] = qHTS assay for small molecule activators of the p53 signaling pathway (AID 651743; active means well fitted activation curve with a large enough effect in the signal ratio, not every such curve was filed as active; the % refers to the signal ratio; further: series mostly up to about 92 µM; % of control where 0% means no effect); settings: HCT-116 p53RE-bla, beta-lactamase FRET ratio, 16 h; stronger effect = higher value
In short: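 Here HCT-116 cells with an integrated p53-responsive beta-lactamase gene were incubated with compounds (16 hours, 37 C) after a 5-hour plating period; beta-lactamase activity was detected as fluorescence intensity via B/G FRET substrate.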

[9] = qHTS assay for small molecule disruptors of the mitochondrial membrane potential - 1 hr assay (AID 651754); further: on the % scale 0 is the no-effect control and ±100 the full control effect; nearly all actives have a fitted effect of over 35% in size
In short: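 In this qHTS format, a 1 hr compound treatment of HepG2 cells precedes Mito-MPS staining, and membrane potential is judged from aggregate (red) against monomer (green) fluorescence intensity.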

[10] = molecular target: Glucocorticoid receptor (Homo sapiens) (UniProt P04150); test: qHTS assay for small molecule agonists of glucocorticoid receptor signaling (AID 588532; active means well fitted curve in the direction sought with a large enough effect in the signal ratio, with a control signal flat; the % refers to the signal ratio;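 further: 100% = dexamethasone at 0.1 µM and 0% = DMSO only wells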); settings: HeLa MMTV-bla, beta-lactamase ratio, agonist, 18 h; stronger effect = higher value; percent of dexamethasone control, DMSO zero
In short: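 Stimulation of a glucocorticoid response element-driven beta-lactamase gene was measured in HeLa cells. Responses were scaled between DMSO basal and 0.1 uM dexamethasone, then fitted for half-maximal stimulation.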

[11] = molecular target: Glucocorticoid receptor (Homo sapiens) (UniProt P04150); test: qHTS assay for small molecule antagonists of glucocorticoid receptor signaling (AID 588533; active means well fitted inhibition curve with a large enough effect in the signal ratio, with a control signal flat, not every such curve was filed as active; the % refers to the signal ratio)
In short: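 Antagonist-mode qHTS: compound titrations added to GRE-bla HeLa cells, then dexamethasone 2 nM final; 18 h, 37 C. CCF4 FRET fluorescence normalized to dexamethasone and DMSO; IC50 from Hill fit.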

[12] = qHTS assay for small molecule antagonists of peroxisome proliferator-activated receptor delta signaling (AID 588535; active means well fitted inhibition curve with a large enough effect in the signal ratio, with a control signal flat, not every such curve was filed as active; the % refers to the signal ratio;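 on max response: cells co-treated with a PPAR-delta agonist as stimulator during compound exposure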); settings: HEK293T PPARd-UAS-bla, beta-lactamase FRET ratio, 18 h; 460 nm channel
In short: (§2)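 Compounds tested in titration on PPAR-delta-UAS-bla HEK293T cells grown in charcoal/dextran-stripped serum (2%); beta-lactamase activity read via CCF4 emission at 460 and 530 nm.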

[13] = molecular target: Peroxisome proliferator-activated receptor delta (Homo sapiens) (UniProt Q03181); test: as above
In short: as §2

[14] = molecular target: Peroxisome proliferator-activated receptor gamma (Homo sapiens) (UniProt P37231); test: qHTS assay for small molecule agonists of peroxisome proliferator-activated receptor gamma signaling (AID 588536; active means well fitted curve in the direction sought with a large enough effect in the signal ratio, with a control signal flat, not every such curve was filed as active; the % refers to the signal ratio;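 further: 0% = DMSO basal wells and 100% = rosiglitazone at 2 µM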)
In short: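 Compound treatment: 16 h, 37 C, HEK293 GeneBLAzer cells. Detection: CCF4, 2 h RT. Values: Hill-fit EC50, efficacy as % of 2 uM rosiglitazone.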

[15] = molecular target: Peroxisome proliferator-activated receptor gamma (Homo sapiens) (UniProt P37231); test: qHTS assay for small molecule antagonists of peroxisome proliferator-activated receptor gamma signaling (AID 588537; active means well fitted inhibition curve with a large enough effect in the signal ratio, with a control signal flat, not every such curve was filed as active; the % refers to the signal ratio;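 further: reporter cells co-stimulated with 50 nM rosiglitazone agonist during compound treatment; % of control where 0% means no effect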)
In short: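 HEK293 cells, PPAR-gamma-UAS-bla, 3000/well. Pre-incubation 6-6.5 h, 37 C. Compound titration with rosiglitazone 50 nM final, 16 h. CCF4 dye, 2 h RT, dual-emission fluorescence.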

[16] = qHTS assay for small molecule agonists of retinoid X receptor alpha signaling (AID 588544); settings: HEK293T RXRa-UAS-bla, beta-lactamase reporter, 18 h; 530 nm emission;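 on activation: 0% = DMSO basal wells and 100% = reference agonist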
[17] = molecular target: Retinoic acid receptor RXR-alpha (Homo sapiens) (UniProt P19793); test: as above
[18] = molecular target: Retinoic acid receptor RXR-alpha (Homo sapiens) (UniProt P19793); test: qHTS assay for small molecule antagonists of retinoid X receptor alpha signaling (AID 588546); settings: HEK293T RXRa-UAS-bla, beta-lactamase ratio, antagonist mode;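 further: cells stimulated with 9-cis-retinoic acid as agonist; on the % scale 0 is the no-effect control and ±100 the full control effect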
In short: as §1

[19] = qHTS assay for small molecule activators of the nuclear factor-kappa B (NF-kB) signaling pathway (AID 651749; active means well fitted activation curve with a large enough effect in the signal ratio; the % refers to the signal ratio; further: series mostly up to about 77 µM; % of control where 0% means no effect); settings: NF-kB-bla ME-180 cells, beta-lactamase FRET ratio, 16 h; stronger effect = higher value
In short: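 Beta-lactamase reporter expression, controlled by NF-kB response elements in ME-180 cells, was quantified fluorometrically via FRET disruption; cells at 2,000/well had been incubated with 23 nL test compound for 16 hr.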

Sequence of Vitamin D3 receptor (Homo sapiens) (P11473 whole entry, looked up): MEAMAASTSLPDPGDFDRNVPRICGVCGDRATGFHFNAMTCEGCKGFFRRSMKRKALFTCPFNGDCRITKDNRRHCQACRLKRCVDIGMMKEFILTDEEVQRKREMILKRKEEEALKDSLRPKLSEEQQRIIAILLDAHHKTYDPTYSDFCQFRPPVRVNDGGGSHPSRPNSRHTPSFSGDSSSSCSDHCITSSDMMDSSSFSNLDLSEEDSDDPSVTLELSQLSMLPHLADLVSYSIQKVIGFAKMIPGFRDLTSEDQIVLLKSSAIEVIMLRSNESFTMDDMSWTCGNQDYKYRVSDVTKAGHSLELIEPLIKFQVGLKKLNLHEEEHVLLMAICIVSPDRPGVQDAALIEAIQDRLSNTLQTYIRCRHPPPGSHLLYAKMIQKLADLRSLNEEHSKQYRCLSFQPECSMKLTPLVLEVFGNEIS
Sequence of Peroxisome proliferator-activated receptor delta (Homo sapiens) (Q03181 whole entry, looked up): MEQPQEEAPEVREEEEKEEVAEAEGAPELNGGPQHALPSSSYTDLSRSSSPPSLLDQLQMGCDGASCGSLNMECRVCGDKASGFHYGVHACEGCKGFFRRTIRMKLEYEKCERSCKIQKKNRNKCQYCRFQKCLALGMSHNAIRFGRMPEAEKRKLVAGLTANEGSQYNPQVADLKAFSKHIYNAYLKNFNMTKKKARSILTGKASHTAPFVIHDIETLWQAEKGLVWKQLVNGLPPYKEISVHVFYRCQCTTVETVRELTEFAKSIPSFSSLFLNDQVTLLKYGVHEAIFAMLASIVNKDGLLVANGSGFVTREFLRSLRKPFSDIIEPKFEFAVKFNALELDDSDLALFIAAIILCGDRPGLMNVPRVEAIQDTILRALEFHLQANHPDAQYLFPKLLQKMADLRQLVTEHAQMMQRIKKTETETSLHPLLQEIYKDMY
Sequence of Peroxisome proliferator-activated receptor gamma (Homo sapiens) (P37231 whole entry, looked up): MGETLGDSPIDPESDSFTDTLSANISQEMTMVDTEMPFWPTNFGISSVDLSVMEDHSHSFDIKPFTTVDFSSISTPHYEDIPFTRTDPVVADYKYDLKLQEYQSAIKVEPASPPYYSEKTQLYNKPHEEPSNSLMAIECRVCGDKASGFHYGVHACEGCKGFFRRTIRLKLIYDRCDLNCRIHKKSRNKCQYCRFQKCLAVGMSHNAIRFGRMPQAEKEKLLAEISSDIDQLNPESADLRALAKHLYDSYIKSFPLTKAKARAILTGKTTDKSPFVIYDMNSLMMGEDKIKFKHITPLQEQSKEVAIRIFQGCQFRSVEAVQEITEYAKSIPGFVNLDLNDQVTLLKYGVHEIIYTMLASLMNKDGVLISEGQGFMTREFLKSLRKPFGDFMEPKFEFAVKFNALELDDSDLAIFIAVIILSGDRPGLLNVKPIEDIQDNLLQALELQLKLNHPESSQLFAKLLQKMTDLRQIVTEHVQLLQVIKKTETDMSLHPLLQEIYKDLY
Sequence of Thyroid hormone receptor beta (Homo sapiens) (P10828 whole entry, looked up): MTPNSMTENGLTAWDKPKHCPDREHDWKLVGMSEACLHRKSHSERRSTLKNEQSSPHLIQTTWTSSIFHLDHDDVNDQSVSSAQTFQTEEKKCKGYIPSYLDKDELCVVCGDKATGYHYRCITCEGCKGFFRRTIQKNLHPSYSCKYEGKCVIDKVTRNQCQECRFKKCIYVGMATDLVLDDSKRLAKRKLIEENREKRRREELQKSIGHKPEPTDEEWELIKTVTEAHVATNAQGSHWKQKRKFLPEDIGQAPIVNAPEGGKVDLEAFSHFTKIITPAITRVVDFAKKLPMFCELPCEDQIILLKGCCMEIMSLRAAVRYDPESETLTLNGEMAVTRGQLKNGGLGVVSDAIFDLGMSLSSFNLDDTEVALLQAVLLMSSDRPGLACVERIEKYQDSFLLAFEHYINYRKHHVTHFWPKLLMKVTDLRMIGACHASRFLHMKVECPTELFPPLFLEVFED
Sequence of Glucocorticoid receptor (Homo sapiens) (P04150 whole entry, looked up): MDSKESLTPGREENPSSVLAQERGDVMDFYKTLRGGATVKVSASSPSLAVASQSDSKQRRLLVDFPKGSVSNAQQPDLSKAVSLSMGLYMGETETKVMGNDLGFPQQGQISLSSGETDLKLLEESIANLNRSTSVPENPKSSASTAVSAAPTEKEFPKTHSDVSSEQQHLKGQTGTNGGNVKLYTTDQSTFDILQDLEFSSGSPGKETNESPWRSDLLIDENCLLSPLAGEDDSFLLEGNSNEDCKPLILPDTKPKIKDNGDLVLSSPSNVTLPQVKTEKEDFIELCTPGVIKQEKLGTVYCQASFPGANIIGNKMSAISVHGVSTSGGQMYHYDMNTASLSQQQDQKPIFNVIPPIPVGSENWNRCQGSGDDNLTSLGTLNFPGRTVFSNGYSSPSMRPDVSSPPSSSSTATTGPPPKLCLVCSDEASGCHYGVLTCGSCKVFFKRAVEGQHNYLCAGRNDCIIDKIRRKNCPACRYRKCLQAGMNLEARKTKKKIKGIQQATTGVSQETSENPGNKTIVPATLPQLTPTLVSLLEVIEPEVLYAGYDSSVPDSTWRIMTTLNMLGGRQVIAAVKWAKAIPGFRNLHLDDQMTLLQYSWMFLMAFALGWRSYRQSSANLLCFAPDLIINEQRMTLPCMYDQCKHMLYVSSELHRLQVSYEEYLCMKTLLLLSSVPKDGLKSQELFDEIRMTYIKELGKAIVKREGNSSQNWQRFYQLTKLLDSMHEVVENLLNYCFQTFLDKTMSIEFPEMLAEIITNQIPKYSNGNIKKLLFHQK
Sequence of Voltage-gated inwardly rectifying potassium channel KCNH2 (Homo sapiens) (Q12809 whole entry, looked up): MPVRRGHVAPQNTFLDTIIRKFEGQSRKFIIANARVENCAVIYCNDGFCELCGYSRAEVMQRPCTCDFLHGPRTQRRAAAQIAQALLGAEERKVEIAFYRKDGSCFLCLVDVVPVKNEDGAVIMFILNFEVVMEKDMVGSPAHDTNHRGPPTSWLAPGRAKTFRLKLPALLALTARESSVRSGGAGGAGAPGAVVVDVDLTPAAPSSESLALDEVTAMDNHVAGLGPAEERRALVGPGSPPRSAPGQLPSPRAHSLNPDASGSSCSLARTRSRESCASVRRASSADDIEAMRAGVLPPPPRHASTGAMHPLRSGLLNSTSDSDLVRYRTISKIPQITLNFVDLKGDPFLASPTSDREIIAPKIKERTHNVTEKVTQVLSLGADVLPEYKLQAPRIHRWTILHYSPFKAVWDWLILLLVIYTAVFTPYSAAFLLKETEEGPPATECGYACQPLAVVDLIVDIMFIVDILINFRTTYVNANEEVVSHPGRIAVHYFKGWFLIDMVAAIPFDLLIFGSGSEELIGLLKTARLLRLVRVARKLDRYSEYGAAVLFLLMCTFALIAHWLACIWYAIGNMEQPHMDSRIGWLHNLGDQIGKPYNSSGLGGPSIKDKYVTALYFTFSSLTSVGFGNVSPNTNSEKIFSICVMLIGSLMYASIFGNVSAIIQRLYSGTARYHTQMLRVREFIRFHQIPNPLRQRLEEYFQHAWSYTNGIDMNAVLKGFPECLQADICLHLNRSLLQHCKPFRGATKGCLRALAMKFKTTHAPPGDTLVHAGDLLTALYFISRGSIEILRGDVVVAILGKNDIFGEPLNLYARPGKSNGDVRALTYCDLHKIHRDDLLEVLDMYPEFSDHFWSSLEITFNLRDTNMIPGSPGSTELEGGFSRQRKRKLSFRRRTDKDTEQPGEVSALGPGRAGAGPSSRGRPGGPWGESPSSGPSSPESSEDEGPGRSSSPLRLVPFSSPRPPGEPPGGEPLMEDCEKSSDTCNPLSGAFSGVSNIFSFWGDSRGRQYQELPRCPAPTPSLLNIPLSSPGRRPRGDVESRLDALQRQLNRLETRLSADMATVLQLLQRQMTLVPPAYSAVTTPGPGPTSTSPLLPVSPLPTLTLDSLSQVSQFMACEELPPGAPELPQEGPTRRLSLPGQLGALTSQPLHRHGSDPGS
Sequence of Retinoic acid receptor RXR-alpha (Homo sapiens) (P19793 whole entry, looked up): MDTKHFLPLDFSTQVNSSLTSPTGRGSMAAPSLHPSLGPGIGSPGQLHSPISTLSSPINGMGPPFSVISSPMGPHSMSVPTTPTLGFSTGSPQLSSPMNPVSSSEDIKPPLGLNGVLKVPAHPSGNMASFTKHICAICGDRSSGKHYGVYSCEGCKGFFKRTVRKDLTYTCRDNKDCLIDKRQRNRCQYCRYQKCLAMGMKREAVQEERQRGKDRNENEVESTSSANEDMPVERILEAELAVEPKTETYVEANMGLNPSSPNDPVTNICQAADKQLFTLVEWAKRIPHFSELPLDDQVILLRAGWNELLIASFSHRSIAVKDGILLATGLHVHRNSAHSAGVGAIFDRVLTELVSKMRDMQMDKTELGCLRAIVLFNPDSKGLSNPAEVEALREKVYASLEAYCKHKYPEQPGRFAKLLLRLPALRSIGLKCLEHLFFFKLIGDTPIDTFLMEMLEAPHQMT
Sequence of Bile acid receptor (Homo sapiens) (Q96RI1 whole entry, looked up): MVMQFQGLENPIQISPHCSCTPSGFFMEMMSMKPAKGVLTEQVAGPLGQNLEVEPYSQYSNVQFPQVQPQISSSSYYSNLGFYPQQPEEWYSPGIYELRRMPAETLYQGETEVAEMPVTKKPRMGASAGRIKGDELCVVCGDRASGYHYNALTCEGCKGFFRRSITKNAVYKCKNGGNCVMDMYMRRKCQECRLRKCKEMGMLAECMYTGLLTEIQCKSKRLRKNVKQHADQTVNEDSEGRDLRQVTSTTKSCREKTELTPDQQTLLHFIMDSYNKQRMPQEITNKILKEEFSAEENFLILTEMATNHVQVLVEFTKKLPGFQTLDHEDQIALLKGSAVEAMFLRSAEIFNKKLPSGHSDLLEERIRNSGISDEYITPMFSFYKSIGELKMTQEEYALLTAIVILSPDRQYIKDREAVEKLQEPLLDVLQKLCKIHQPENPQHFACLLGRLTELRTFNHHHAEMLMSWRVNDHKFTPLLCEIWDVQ

COc1ccccc1[N+](=O)[O-]
-6.53% and 1.73%: max response [4]
inactive: outcome [1] | outcome [2] | outcome [3] | activity change % (negative = inhibition) [5] -3.34% and -9.45% | Potency [6] | Potency [7] | activation [8] -2.31% and 1.29% | Potency [9]

COCCOC(=O)c1ccccc1C(=O)OCCOC
-2.63%: max response [12]
inactive: activation [10] -0.475% | outcome [11] | Potency [13] | outcome [14] | outcome [15] | outcome [2] | outcome [3] | outcome [17] | max response [18] 23.2% | activity change % (negative = inhibition) [5] 7.4% | Potency [6] | Potency [7] | activation [8] -1.05% | activation [19] 0.152% | Potency [9]
-3.43%: max response [4]
-5.12%: max response [16]

CCCC=O
10.5%: max response [12]
-4.54%: max response [16]
inactive: activation [10] -2.2% | outcome [11] | Potency [13] | outcome [14] | outcome [2] | outcome [3] | outcome [17] | max response [18] 14.7% | activity change % (negative = inhibition) [5] -7% | Potency [6] | activation [8] -2.76% | activation [19] -4.7% | Potency [9]
6.82%: max response [4]

COc1ccc(OC)cc1
-6.6%: max response [4]
-11%: max response [16]
inactive: activation [10] -0.922% | outcome [11] | Potency [13] | outcome [14] | outcome [2] | outcome [3] | outcome [17] | max response [18] 0.277% | Potency [6] | activation [8] 1.53% | activation [19] -2.07% | Potency [9]
-6.1%: max response [12]
